The text below walks through data of paper PMC8384837, “Expanding the binding specificity for RNA recognition by a PUF domain”.

Substitutions are numbered along the chain they refer to.

What all share (assay): yeast three-hybrid, YBZ-1, SC-Leu-His + 0.5 mM 3-AT, 4 days
Holding throughout (details): tags: N-Gal4 AD-HA kept; label: inside an RPR1-promoter hybrid RNA with tandem MS2 sites; ssRNA

One assay concerns the target PUM1 PUF domain R5-TRG (Homo sapiens, UniProt Q14671 828-1176, C1007T;Q1011G). In short, it runs like this: (§1)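 Sequencing with Illumina followed PCR amplification of the repeat regions from transformants grown four days on SC-Leu (input) or SC-Leu-His + 0.5 mM 3-AT (selection). The transformants were strain YBZ-1 with a LexA–MS2 coat fusion and a HIS3 reporter, carrying Pumilio-1 PUF domain libraries and matching RNA elements. The interaction score is the log change in variant frequency from input to selection, computed in log2 with a pseudocount of 1 for absent variants.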

In a further assay the target is PUM1 PUF domain R5-GLW (Homo sapiens, UniProt Q14671 828-1176, C1007G;R1008L;Q1011W). The procedure, abridged:
as §1

In another assay the target is PUM1 PUF domain R4-VSL (Homo sapiens, UniProt Q14671 828-1176, N971V;H972S;Q975L). In short, it runs like this: as §1
A further assay concerns the target T1, PUM1 PUF domain R6-VFQ (Homo sapiens, UniProt Q14671 828-1176, N1043V;Y1044F).
T1 sequence: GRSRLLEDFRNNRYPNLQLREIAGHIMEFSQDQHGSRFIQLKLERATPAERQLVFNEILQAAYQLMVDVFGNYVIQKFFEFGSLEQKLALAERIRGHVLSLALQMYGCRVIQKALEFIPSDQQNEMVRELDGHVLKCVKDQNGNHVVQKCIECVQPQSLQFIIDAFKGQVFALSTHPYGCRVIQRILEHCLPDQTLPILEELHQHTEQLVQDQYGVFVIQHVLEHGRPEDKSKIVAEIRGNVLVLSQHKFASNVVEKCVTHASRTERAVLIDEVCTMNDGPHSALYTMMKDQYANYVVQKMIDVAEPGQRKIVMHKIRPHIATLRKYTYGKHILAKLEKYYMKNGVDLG
In short, it runs like this: as §1

A further assay addresses T2, PUM1 PUF domain R6-LWQ (Homo sapiens, UniProt Q14671 828-1176, N1043L;Y1044W).
T2 sequence: T1 sequence with V216L, F217W
In short, it runs like this: as §1

In a further assay the target is PUM1 PUF domain R3-TFF (Homo sapiens, UniProt Q14671 828-1176, C935T;R936F;Q939F). In short, it runs like this:
as §1

In a further assay the target is PUM1 PUF domain R5-HKE (Homo sapiens, UniProt Q14671 828-1176, C1007H;R1008K;Q1011E). In short, it runs like this:
as §1

Another assay addresses PUM1 PUF domain R5-RKC (Homo sapiens, UniProt Q14671 828-1176, C1007R;R1008K;Q1011C). In short, it runs like this:
as §1

A further assay has as its target PUM1 PUF domain R5-SSR (Homo sapiens, UniProt Q14671 828-1176, C1007S;R1008S;Q1011R). In short, it runs like this: as §1
For another assay, the target named is PUM1 PUF domain R8-RFP (Homo sapiens, UniProt Q14671 828-1176, N1122R;Y1123F;Q1126P). The procedure, abridged: as §1
Another assay deals with PUM1 PUF domain R4-VPQ (Homo sapiens, UniProt Q14671 828-1176, N971V;H972P). In short, it runs like this: as §1
For a further assay, the target named is PUM1 PUF domain R1-KSN (Homo sapiens, UniProt Q14671 828-1176, S863K;R864S;Q867N). The procedure, abridged:
as §1

The target of another assay is PUM1 PUF domain R7-RVM (Homo sapiens, UniProt Q14671 828-1176, S1079R;N1080V;E1083M). In short, it runs like this:
as §1

A further assay has as its target PUM1 PUF domain R7-KSG (Homo sapiens, UniProt Q14671 828-1176, S1079K;N1080S;E1083G). In short, it runs like this: as §1
The target of a further assay is PUM1 PUF domain R2-EWV (Homo sapiens, UniProt Q14671 828-1176, N899E;Y900W;Q903V). The procedure, abridged:
as §1

The next assay has as its target PUM1 PUF domain R1-VTW (Homo sapiens, UniProt Q14671 828-1176, S863V;R864T;Q867W). The procedure, abridged: as §1

As for “GGCUAGAACUAGUGGAUCCCCCGGCGCCCGGCGGCUCGAGCCCGGGUAAGUGUAAAUAGUCUGCAUGCCGCCGGGCGCCAUGCCUGCAGGUCGACUCUAGAAAACAUG”, the binding signal with PUM1 PUF domain R5-TRG was 2.68 log2 enrichment (interaction score); with PUM1 PUF domain R5-GLW it was 2.11 log2 enrichment (interaction score); in the assay with PUM1 PUF domain R4-VSL, 2.71 log2 enrichment (interaction score); in the assay with PUM1 PUF domain R6-VFQ, 3.65 log2 enrichment (interaction score); with PUM1 PUF domain R6-LWQ it was 5.83 log2 enrichment (interaction score); with PUM1 PUF domain R3-TFF it was 6.12 log2 enrichment (interaction score).

For “GGCUAGAACUAGUGGAUCCCCCGGCGCCCGGCGGCUCGAGCCCGGGUAAGUGUUAAUAGUCUGCAUGCCGCCGGGCGCCAUGCCUGCAGGUCGACUCUAGAAAACAUG”, the binding signal with PUM1 PUF domain R5-TRG is 2.97 log2 enrichment (interaction score); with PUM1 PUF domain R5-GLW, 1.6 log2 enrichment (interaction score).

Turning to “GGCUAGAACUAGUGGAUCCCCCGGCGCCCGGCGGCUCGAGCCCGGGUAAGUGUCAAUAGUCUGCAUGCCGCCGGGCGCCAUGCCUGCAGGUCGACUCUAGAAAACAUG”, the binding signal was 3.67 log2 enrichment (interaction score) in the assay with PUM1 PUF domain R5-HKE, 3.84 log2 enrichment (interaction score) in the assay with PUM1 PUF domain R5-RKC and 6.53 log2 enrichment (interaction score) with PUM1 PUF domain R5-SSR.

As for “GGCUAGAACUAGUGGAUCCCCCGGCGCCCGGCGGCUCGAGCCCGGGUAAGCGUAAAUAGUCUGCAUGCCGCCGGGCGCCAUGCCUGCAGGUCGACUCUAGAAAACAUG”, in the assay with PUM1 PUF domain R8-RFP, the binding signal was 5.8 log2 enrichment (interaction score).

In the case of “GGCUAGAACUAGUGGAUCCCCCGGCGCCCGGCGGCUCGAGCCCGGGUAAGUGUAUAUAGUCUGCAUGCCGCCGGGCGCCAUGCCUGCAGGUCGACUCUAGAAAACAUG”, the binding signal with PUM1 PUF domain R4-VPQ was 2.78 log2 enrichment (interaction score).

Take “GGCUAGAACUAGUGGAUCCCCCGGCGCCCGGCGGCUCGAGCCCGGGUAAGUGAAAAUAGUCUGCAUGCCGCCGGGCGCCAUGCCUGCAGGUCGACUCUAGAAAACAUG”: in the assay with PUM1 PUF domain R6-VFQ, the binding signal was 8.19 log2 enrichment (interaction score).

As for “GGCUAGAACUAGUGGAUCCCCCGGCGCCCGGCGGCUCGAGCCCGGGUAAGUGUAAAUCGUCUGCAUGCCGCCGGGCGCCAUGCCUGCAGGUCGACUCUAGAAAACAUG”, the binding signal with PUM1 PUF domain R1-KSN was 4.24 log2 enrichment (interaction score).

For the sequence “GGCUAGAACUAGUGGAUCCCCCGGCGCCCGGCGGCUCGAGCCCGGGUAAGUUUAAAUAGUCUGCAUGCCGCCGGGCGCCAUGCCUGCAGGUCGACUCUAGAAAACAUG”, the binding signal was 2.72 log2 enrichment (interaction score) with PUM1 PUF domain R7-RVM and 2.37 log2 enrichment (interaction score) with PUM1 PUF domain R7-KSG.

Consider “GGCUAGAACUAGUGGAUCCCCCGGCGCCCGGCGGCUCGAGCCCGGGUAAGUGUAAUUAGUCUGCAUGCCGCCGGGCGCCAUGCCUGCAGGUCGACUCUAGAAAACAUG”, for which, in the assay with PUM1 PUF domain R3-TFF, the binding signal is 1.36 log2 enrichment (interaction score).

On to “GGCUAGAACUAGUGGAUCCCCCGGCGCCCGGCGGCUCGAGCCCGGGUAAGUGUAAAAAGUCUGCAUGCCGCCGGGCGCCAUGCCUGCAGGUCGACUCUAGAAAACAUG”, for which the binding signal with PUM1 PUF domain R2-EWV is 5.9 log2 enrichment (interaction score).

On to “GGCUAGAACUAGUGGAUCCCCCGGCGCCCGGCGGCUCGAGCCCGGGUAAGUGUAAAGAGUCUGCAUGCCGCCGGGCGCCAUGCCUGCAGGUCGACUCUAGAAAACAUG”, for which the binding signal in the assay with PUM1 PUF domain R2-EWV was 2.77 log2 enrichment (interaction score).

Consider “GGCUAGAACUAGUGGAUCCCCCGGCGCCCGGCGGCUCGAGCCCGGGUAAGUGUAAAUUGUCUGCAUGCCGCCGGGCGCCAUGCCUGCAGGUCGACUCUAGAAAACAUG”, for which, in the assay with PUM1 PUF domain R1-VTW, the binding signal is 3.57 log2 enrichment (interaction score).

Turning to “GGCUAGAACUAGUGGAUCCCCCGGCGCCCGGCGGCUCGAGCCCGGGUAAGUCUAAAUAGUCUGCAUGCCGCCGGGCGCCAUGCCUGCAGGUCGACUCUAGAAAACAUG”, in the assay with PUM1 PUF domain R7-KSG, the binding signal is 0.94 log2 enrichment (interaction score).
